From ChEMBL document CHEMBL3988442, “University of Dundee, Small-Polar-MMV Screening Library” (2021)
Among all 69,000 compounds or so, about 950 (1.4%) showed an effect of 50% or more. The list comes from a sample in which strong results are over-represented; it also holds similar structures and randomly drawn compounds.

Each compound was assayed on Mycobacterium tuberculosis (assay: Cornell M. t heat shock assay; note: in the data most compounds retested in dose-response had high values).
Assay type: functional, organism-based
Design: dose or concentration left out as unconfirmed

Point of comparison: `Cc1[nH]/c(=N\C(=O)c2csc(NC3CC3)n2)sc1C`, “Percent Effect” value 102.4%. Against it:
- CC(C)CN1C[C@H]2CCN(Cc3cccnc3)CC[C@H]2S1(=O)=O.O=C(O)C(F)(F)F.O=C(O)C(F)(F)F — lower, -7.462%
- CCOC(=O)C(CO)NC(=O)CCc1cccc(OC2CCCC2)c1 (configuration not stated) — lower, -10.42%
- Cc1ccc(N2N=C(C(=O)O)S(=O)(=O)c3cccnc32)cc1 — lower, -6.267%
- Cc1ccc(N2N=C(C(=O)NCC3CC3)S(=O)(=O)c3cccnc32)cc1 — lower, 9.457%
- Cc1ccc(N2N=C(C(N)=O)S(=O)(=O)c3cccnc32)cc1 — higher, 105.6%
- Cc1ccc(C(=O)N2C[C@@H]3OCCN(CCN4CCCC4)[C@@H]3C2)cn1.O=C(O)C(F)(F)F — lower, 8.47%
- O=C(CC1CC1)N1CCC2(CCCN(CCOc3ccccc3)C2)C1.O=C(O)C(F)(F)F (configuration not stated) — lower, -8.964%
- c1cnn(CCNCCCOc2ccc3c(c2)OCO3)c1 — lower, 0.6427%
- Cc1cnn(CCNCc2csc(C)n2)c1 — lower, 4.294%
- Cc1cnn(CCNCc2csc(-c3ccc(C(N)=O)cc3)n2)c1 — lower, -3.906%
- Cc1cnn(CCNCc2csc(-c3ccc4c(c3)OCO4)n2)c1 — lower, 93.68%
- CC(Cn1cccn1)NCc1csc(-c2ccc3c(c2)OCO3)n1 (configuration not stated) — lower, 35.45%
- c1cnn(CCNCc2csc(-c3ccc4c(c3)OCO4)n2)c1 — lower, 65.17%
- COCC1CN(c2ccncn2)Cc2cnn(CC3CCCC3)c21.O=C(O)C(F)(F)F.O=C(O)C(F)(F)F (configuration not stated) — lower, 3.159%
- Cc1ccc(CN2CCC3(CC2)CCN(C(=O)c2cccnc2)C3)o1.O=C(O)C(F)(F)F — lower, 41.04%
- Cc1cncc(C(=O)N2C[C@H]3CCC[C@@]3(COc3ccccn3)C2)c1.O=C(O)C(F)(F)F.O=C(O)C(F)(F)F — lower, -23.58%
- Cc1ccc(N2CC[C@H]3C[C@H](C(=O)NCc4ccco4)O[C@@H]3C2)cc1.O=C(O)C(F)(F)F — lower, 4.102%
- COc1cccc(C(=O)NC(c2ccccn2)[C@H]2CC[C@H](CN)CC2)c1 (some centres not stated) — lower, 14.74%
- NC[C@H]1CC[C@H](C(NC(=O)c2cccc(F)c2)c2ccccn2)CC1 (some centres not stated) — higher, 107.2%
- NC[C@H]1CC[C@H](C(NC(=O)C2CC2)c2ccccn2)CC1 (some centres not stated) — lower, -11.64%
- NC[C@H]1CC[C@H](C(NC(=O)c2ccccn2)c2ccccn2)CC1 (some centres not stated) — lower, 11.19%
- NC[C@H]1CC[C@H](C(NC(=O)c2ccccc2)c2ccccn2)CC1 (some centres not stated) — lower, 15.73%
- COc1ccccc1C(=O)NC(c1ccccn1)[C@H]1CC[C@H](CN)CC1 (some centres not stated) — lower, 95.79%
- C[C@@H](N)C(=O)N1CC2(CCNCC2)c2cc(Cl)ccc21.Cl.Cl — lower, -22.5%
- O=C(C1=CCCC1)N1CCC2(CC1)CC(Oc1cccnc1)CO2.O=C(O)C(F)(F)F (configuration not stated) — lower, -14.4%
- Cc1nc(CN2CCc3cc(C(=O)O)c(N(C)C)nc3CC2)cs1.O=C(O)C(F)(F)F.O=C(O)C(F)(F)F — lower, 3.488%
- O=C(C1CC1)N1CCN(Cc2ccncc2)c2ncccc2C1.O=C(O)C(F)(F)F.O=C(O)C(F)(F)F — lower, -4.601%
- CCc1onc(C)c1C(=O)N1CCN(c2ncc3c(n2)CCOC3)CC1.Cl — lower, -10.25%
- CCN1CCCc2cc(-c3cncn3C(C)CN3CCOCC3)ccc21.Cl (configuration not stated) — lower, -27.45%
- CCC(CN1CCOCC1)n1cncc1-c1ccc2c(c1)CCN2CC.Cl (configuration not stated) — lower, 100.9%
- CCC(CN1CCOCC1)n1cncc1-c1ccc2c(c1)CCCN2C.Cl (configuration not stated) — lower, 16.42%
- CCC(CN1CCCC1)n1cncc1-c1cnn(-c2ccccc2)c1.Cl (configuration not stated) — lower, -7.106%
- CC(CN1CCOCC1)n1cncc1-c1ccc2c(c1)CCCN2C.Cl (configuration not stated) — lower, -23.4%
- CCN(C)S(=O)(=O)N1CCCC(c2nc(-c3ccccc3)c[nH]2)C1 (configuration not stated) — lower, 14.48%
- CCCS(=O)(=O)N1CCCC(c2nc(-c3ccccc3)c[nH]2)C1 (configuration not stated) — lower, 97.89%
- CS(=O)(=O)N1CCCC(c2nc(-c3ccccc3)c[nH]2)C1 (configuration not stated) — lower, -20.18%
- Cl.Cl.NCC1[C@H]2CN(Cc3ccccc3F)C[C@@H]12 (some centres not stated) — lower, -12.63%
- CC(C)NC(=O)N1CC(=O)c2sc(NC3CCCCC3)nc2C1 — lower, 1.144%
- Cc1[nH]/c(=N/C(=O)Cn2nc(N3CCOCC3)ccc2=O)sc1C — lower, -6.271%
- CC(C)(C)[S+]([O-])CCNC(=O)c1csc(NC2CC2)n1 (configuration not stated) — lower, -16.11%
- Cc1[nH]/c(=N\C(=O)c2csc(NC3CCCC3)n2)sc1C — lower, 101.9%
- CC(=O)Nc1nc(C(=O)N2CCCC(c3cc(C)[nH]n3)C2)cs1 (configuration not stated) — lower, -17.82%
- CN(C)c1ccc(CNCc2cnc(N3CCOCC3)nc2)cn1.Cl — lower, -4.55%
- CC(C)=CCN1C(=O)[C@H]2CC[C@@H]1CN(c1ncccn1)C2 — lower, -39.45%
- O=C(Cc1ccccc1)N1CC[C@H]2[C@@H]1CCC(=O)N2Cc1ccncc1.O=C(O)C(F)(F)F — lower, -22.84%
- CCCN1C[C@H]2CC[C@@H]1CN(Cc1ccc(-n3cccn3)cc1)C2 — higher, 105.3%
- CCCN1C[C@H]2CC[C@@H]1CN(Cc1cccc(-n3cccn3)c1)C2 — lower, -1.729%
- CCCN1C[C@H]2CC[C@@H]1CN(Cc1ccc(Cn3cccn3)cc1)C2 — lower, 25.45%
- COCCN1CCCC12CCN(C(=O)CC1CCCC1)CC2.O=C(O)C(F)(F)F — lower, -21.16%
- O=C(O)C(F)(F)F.O=C(O)C(F)(F)F.O=S(=O)(c1cccnc1)N1C[C@H]2CCC[C@@]2(COc2ccccn2)C1 — lower, -13.75%
- CC(C)c1cnc(CNc2c(F)cccc2-n2cccn2)o1 — lower, 8.854%
- Cn1ccnc1CNc1c(F)cccc1-n1cccn1 — lower, 55.71%
- CCc1noc(CNc2c(F)cccc2-n2cccn2)n1 — lower, -3.038%
- CC(C)(C)c1nnc(CNc2c(F)cccc2-n2cccn2)o1 — lower, 0.6342%
- Cn1c(CNc2c(F)cccc2-n2cccn2)cc(=O)n(C)c1=O — lower, 6.656%
- Cc1cnc(CNc2c(F)cccc2-n2cccn2)o1 — higher, 105%
